Test results published in article PMC4336329 (PLoS ONE, 2015).
Hit rate of the full screen: of about 310,000 compounds, about 14,000 (4.5%) showed an effect of 50% or more. The effect is printed as a negative number. The full list was thinned out, with strong results kept by preference.

target: human ether-à-go-go-related gene (hERG) potassium channel (human, UniProt Q12809); test: primary screen, population patch clamp on CHO cells stably expressing hERG; higher = less effect of the substance
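Also: peak tail current of the secondary pulse compared with the same well before compound.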

human ether-à-go-go-related gene (hERG) potassium channel, sequence (Q12809 whole entry, looked up): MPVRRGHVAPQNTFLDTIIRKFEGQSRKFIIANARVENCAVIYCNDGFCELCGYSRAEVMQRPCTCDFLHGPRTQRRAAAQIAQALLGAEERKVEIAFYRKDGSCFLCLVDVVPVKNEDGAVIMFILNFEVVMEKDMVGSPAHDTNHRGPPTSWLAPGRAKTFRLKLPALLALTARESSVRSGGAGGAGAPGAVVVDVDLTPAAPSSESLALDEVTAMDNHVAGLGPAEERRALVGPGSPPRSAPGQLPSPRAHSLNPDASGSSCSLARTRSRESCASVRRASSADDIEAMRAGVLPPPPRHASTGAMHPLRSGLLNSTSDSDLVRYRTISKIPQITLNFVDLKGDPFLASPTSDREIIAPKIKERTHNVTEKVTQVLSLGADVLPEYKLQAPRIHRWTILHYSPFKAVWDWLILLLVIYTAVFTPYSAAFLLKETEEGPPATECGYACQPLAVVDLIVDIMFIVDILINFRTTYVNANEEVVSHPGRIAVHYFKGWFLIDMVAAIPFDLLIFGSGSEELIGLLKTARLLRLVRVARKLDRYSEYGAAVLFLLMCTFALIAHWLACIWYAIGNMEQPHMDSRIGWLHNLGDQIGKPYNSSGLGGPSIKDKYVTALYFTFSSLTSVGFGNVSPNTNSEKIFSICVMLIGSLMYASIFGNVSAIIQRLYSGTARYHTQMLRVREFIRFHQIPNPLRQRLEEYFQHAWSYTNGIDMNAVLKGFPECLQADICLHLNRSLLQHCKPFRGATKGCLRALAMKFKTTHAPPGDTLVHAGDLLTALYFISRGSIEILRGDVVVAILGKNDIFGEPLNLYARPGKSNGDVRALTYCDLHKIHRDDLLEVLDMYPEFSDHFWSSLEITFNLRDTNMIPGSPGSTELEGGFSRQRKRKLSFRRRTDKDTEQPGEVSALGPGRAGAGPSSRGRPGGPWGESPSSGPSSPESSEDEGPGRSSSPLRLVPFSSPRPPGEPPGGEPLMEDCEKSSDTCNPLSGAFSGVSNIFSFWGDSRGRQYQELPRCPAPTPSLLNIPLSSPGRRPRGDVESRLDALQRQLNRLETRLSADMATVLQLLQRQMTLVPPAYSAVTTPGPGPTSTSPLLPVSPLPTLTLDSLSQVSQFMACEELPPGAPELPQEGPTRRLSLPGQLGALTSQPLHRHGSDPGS

SMILES	hERG current change (%, negative = inhibition) at 10uM [%]
CCN1CCN(C(=O)C2CCN(S(=O)(=O)c3ccc4c(c3)NC(=O)C(C)S4)CC2)CC1 (stereo not shown)	14.1
CCCCOc1ccc(NC(=O)CN2CCN(C(=O)OCC)CC2)cc1.Cl	-28.6
Cc1cc(O)cc(C)c1Cl	-2.78
Cc1ccc(CN(Cc2cc3cccc(C)c3[nH]c2=O)C(=S)NCCCN(C)C)cc1	-65
COc1ccc(-c2nc3ccccc3o2)cc1NC(=O)c1ccc(Br)o1	4.92
OC(CN1CCN(c2ccc(C(F)(F)F)cn2)CC1)c1ccccc1 (stereo not shown)	-26.5
CCOC(=O)N1CCC(NC(=O)c2cc3cc4cc(OC)ccc4nc3o2)CC1	-16.2
CCOC(=O)C1(Cc2ccccc2)CCCN(C(=O)c2cn[nH]c2)C1 (stereo not shown)	13.4
Cc1cc(F)ccc1NS(=O)(=O)c1c(C)nc2scc(C)n2c1=O	-35.8
COc1ccc(-n2c(=S)[nH]c3ncccc3c2=O)cc1	7.98
CSc1ccc(/C=C/C(=O)NC(=O)c2ccccc2O)cc1	11.3
COC(=O)c1cccc(C23CC4(C2)[C@H](CN(Cc2cccnc2)[C@@H]4c2ccccc2)C3c2ccccc2)c1 (stereo partly shown)	8.51
COCC1CCCCN1C(=O)c1ccc(OC2CCN(Cc3ccccn3)CC2)cc1 (stereo not shown)	1.34
CN1CCN(C(N)=NC(=O)c2ccccc2)CC1	6.76
COc1cccc(N2CCN(C(=O)c3ccc(CS(=O)c4ccc(Cl)cc4)o3)CC2)c1 (stereo not shown)	-42
COc1ccc(OC)c(NC(=O)C2CCN(C(=O)c3cccs3)CC2)c1	15.7
COc1ccc(N(CC(=O)NCc2cccs2)S(=O)(=O)c2ccc(F)cc2)cc1	-0.742
O=C(c1ccco1)N1CCN(C(c2ccccc2)c2nnnn2Cc2cccs2)CC1 (stereo not shown)	-38.9
Cc1cc2nc(-c3ccc(SCC(=O)Nc4ccc(S(=O)(=O)N5CCCC5)cc4)nc3)[nH]c2cc1C	8.52
Cc1ccc(-n2c(C)nnc2SCC(=O)N2CCOCC2)cc1	21.9
CC1(C)NC(=O)N(CC(=O)N2CCN(c3ccc([N+](=O)[O-])cc3)CC2)C1=O	-66.1
Cc1c(S(=O)(=O)N2CCCC(C)C2)c(=O)n(C)c(=O)n1C (stereo not shown)	-2.74
Cc1ccc(-c2cc(-c3ccccc3)c(C#N)c(Br)n2)cc1	-4.18
CCOc1ccc(NC(=O)c2c(NC(=O)CNCCN3CCOCC3)sc3c2CCC3)cc1	-69.3
Cc1cc(=O)n2c3ccccc3n(CC(O)CN3CCCCC3)c2c1C#N (stereo not shown)	-53.2
CCC(C(=O)OC(C)C(=O)Nc1ccc(Cl)cn1)c1ccccc1 (stereo not shown)	0.842
Cc1cc(C)cc(-n2ncc3c2CCCC3NC(=O)CCN2Cc3ccccc3C2=O)c1 (stereo not shown)	-54.3
CCOc1cccc2sc(N(CCN(C)C)C(=O)c3ccc(Br)s3)nc12.Cl	-30.3
